Active and inactive are the calls of the source. How the source made its calls: active means hit-call score of the fitted dose curve at least 0.9, where 1 is the maximum; inactive means score below 0.9.
read-out: Glutathione S-transferase M3 (GSTM3), GSTM3 (gene 2947); test: LTEA_HepaRG_GSTM3: Life Technologies and Expression Analysis (LTEA) Assay for Glutathione S-transferase M3 (GSTM3) using HepaRG (AID 2283501); details: mRNA level, 48 h; actives raise or lower the signal
Summary of the method: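 HepaRG, plated 48 h, then serum-free induction medium; test chemical 48 h, duplicate; 100 uM top, half-log x8, 0.5% DMSO. Read-out: GSTM3 mRNA (TaqMan qRT-PCR, Fluidigm array). Bidirectional fit vs DMSO.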

Row | Compound | outcome
1 | COC(=O)CCCC(=O)OC | inactive
2 | O=C(O)CN(CC(=O)O)CC(=O)O | inactive
3 | CCc1nc(N)nc(N)c1-c1ccc(Cl)cc1 | inactive
4 | CC(C)c1cccc(C(C)C)c1NC(=O)NS(=O)(=O)c1cc(C(C)(C)O)co1 | inactive
5 | Oc1ccc(O)cc1 | inactive
6 | NC=O | inactive
7 | CC(=O)S[C@H](C(=O)N[C@H]1Cc2ccccc2[C@H]2CCC[C@@H](C(=O)O)N2C1=O)C(C)C | inactive
8 | CC(=O)CC(c1ccccc1)c1c(O)c2ccccc2oc1=O (stereo not drawn) | inactive
9 | NCCOCCOCCN | inactive
10 | O=C(O)c1[nH]n(-c2ccc(S(=O)(=O)O)cc2)c(=O)c1N=Nc1ccc(S(=O)(=O)O)cc1 | inactive
11 | CCc1cc(C2=C(C(=O)O)N(c3ccccc3C(F)(F)F)S(=O)(=O)c3ccccc32)cc2c1OCO2 | inactive
12 | CCCCCCCCCC[N+](C)(C)[O-] | inactive
13 | CN(C)CCCN1c2ccccc2Sc2ccc(Cl)cc21 | inactive
14 | CSc1ccc(Oc2ccc(S(N)(=O)=O)cc2CN(C)C)cc1C | inactive
15 | CCCCOC(=O)CCCCC(=O)OCCCC | inactive
16 | COc1ccc(C(=O)Nc2nc3ccccc3c(NCc3ccccc3)c2C#N)cc1 | inactive
17 | CN(C)C(=O)NC1(c2ccccc2)CCN(CC[C@@]2(c3ccc(F)c(F)c3)CN(C(=O)c3ccccc3)CCO2)CC1 | inactive
18 | Cc1cc(Cc2ccc(N)c(C)c2)ccc1N | inactive
19 | Cc1cc(SC2=C(O)C[C@@](CCc3ccc(N)cc3)(C(C)C)OC2=O)c(C(C)(C)C)cc1CO | inactive
20 | CCCCCCC(C=O)=Cc1ccccc1 | inactive
21 | O=C1O[C@H]([C@H](O)CO)C(O)=C1O | inactive
22 | CCC(C)N(C)C(=O)c1cc2ccccc2c(-c2ccccc2Cl)n1 (stereo not drawn) | inactive
23 | OCC(O)CO | inactive
24 | CCCCc1nc2cccnc2n1Cc1ccc(-c2ccccc2-c2nnn[nH]2)cc1 | inactive
25 | O=C(O)CC(O)(CC(=O)O)C(=O)O | inactive
26 | O=Cc1ccccc1C=O | inactive
27 | CC1(C)C(=O)NC(=O)N1CO | inactive
28 | CCCC[C@H]1CN(CC2CCOCC2)C(=O)OC12CCN(C1(C)CCN(C(=O)c3c(C)ncnc3C)CC1)CC2 | inactive
29 | C#CC(O)C(CC)CCCC (stereo not drawn) | inactive
30 | Cc1ccc(C(C)(C)C)c(O)c1 | inactive

read-out: Heat shock 70 kDa protein 1 (HSPA1A), gene 3303; test: LTEA_HepaRG_HSPA1A: Life Technologies and Expression Analysis (LTEA) Assay for Heat shock 70 kDa protein 1 (HSPA1A) using HepaRG (AID 2283502); details: mRNA level, 48 h; actives raise or lower the signal
Summary of the method: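 Readout is HSPA1A transcript level by microfluidic qRT-PCR, normalized to three housekeeping genes and analysed for gain or loss of signal relative to 0.5% DMSO. Human HepaRG cultures received test chemicals for 48 h at up to 100 uM.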

Row | Compound | outcome | AC50
31 | COC(=O)CCCC(=O)OC | inactive | 
32 | O=C(O)CN(CC(=O)O)CC(=O)O | inactive | 
33 | CCc1nc(N)nc(N)c1-c1ccc(Cl)cc1 | inactive | 
34 | CC(C)c1cccc(C(C)C)c1NC(=O)NS(=O)(=O)c1cc(C(C)(C)O)co1 | inactive | 
35 | Oc1ccc(O)cc1 | inactive | 
36 | NC=O | inactive | 
37 | CC(=O)S[C@H](C(=O)N[C@H]1Cc2ccccc2[C@H]2CCC[C@@H](C(=O)O)N2C1=O)C(C)C | inactive | 
38 | CC(=O)CC(c1ccccc1)c1c(O)c2ccccc2oc1=O (stereo not drawn) | inactive | 
39 | NCCOCCOCCN | inactive | 
40 | O=C(O)c1[nH]n(-c2ccc(S(=O)(=O)O)cc2)c(=O)c1N=Nc1ccc(S(=O)(=O)O)cc1 | inactive | 
41 | CCc1cc(C2=C(C(=O)O)N(c3ccccc3C(F)(F)F)S(=O)(=O)c3ccccc32)cc2c1OCO2 | inactive | 
42 | CCCCCCCCCC[N+](C)(C)[O-] | inactive | 
43 | CN(C)CCCN1c2ccccc2Sc2ccc(Cl)cc21 |  | 76.9 µM (active)

Source: PubChem BioAssay (EPA / NIEHS)
